Test results from PubChem BioAssay (EPA / NIEHS).
Where “and” joins values, the source holds several entries; their conditions need not be identical. Equal entries are not always repeated. A structure can be active in one record and inactive in another. Calls of active or inactive are those of the source. Rule for the calls: active = hit-call score of the fitted dose curve at least 0.9, where 1 is the maximum; inactive = score below 0.9.

Columns and labels:
[1] = read-out: Interleukin-8 (IL8), CXCL8 (gene 3576); experiment: BSK_MyoF_IL8: BioMAP Diversity Plus: MyoF Assay for Interleukin-8 (IL8) Biomarker Activity (AID 2284261); conditions: primary human lung fibroblasts
Method in brief: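 IL-8 levels were measured by ELISA in human lung fibroblasts harvested 24 h after compound addition. Responses were analysed as gain of signal over the DMSO baseline.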

Decorin, DCN (gene 1634) = experiment: BSK_MyoF_Decorin: BioMAP Diversity Plus: MyoF Assay for Decorin Biomarker Activity (AID 2284265); conditions: primary human lung fibroblasts
Method in brief: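 Compound is added to lung fibroblast cultures; cells incubate 24 h; decorin is then measured by ELISA; the response is analysed upward against DMSO controls.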

[2] = read-out: Macrophage Inflammatory Protein-1 Alpha (MIP1a), CCL3 (gene 6348); experiment: BSK_IMphg_MIP1a: BioMAP Diversity Plus: IMphg Assay for Macrophage Inflammatory Protein-1 Alpha (MIP1a) Biomarker Activity (AID 2284255); conditions: primary human endothelial cells with macrophages
Method in brief: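 Co-culture of human venular endothelial cells and macrophages exposed to compounds for 24 h; MIP-1a measured by ELISA relative to DMSO. Cytotoxicity assessed in parallel cultures by sulforhodamine B total-protein staining at 560 nm.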

CD69, CD69 (gene 969) = experiment: BSK_IMphg_CD69: BioMAP Diversity Plus: IMphg Assay for CD69 Biomarker Activity (AID 2284257); conditions: primary human endothelial cells with macrophages
Method in brief: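 Human venular endothelial cells co-cultured with macrophages; CD69 quantified by ELISA 24 h after compound addition. Activity fitted in the positive direction relative to DMSO baseline; cytotoxicity tracked in parallel cultures via SRB total-protein staining.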

[3] = read-out: Eotaxin 3, CCL26 (gene 10344); experiment: BSK_BF4T_Eotaxin3: BioMAP Diversity Plus: BF4T Assay for Eotaxin 3 Biomarker Activity (AID 2284258); conditions: primary human bronchial epithelial cells with fibroblasts
Method in brief: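 Co-culture of human bronchial epithelial cells and dermal fibroblasts, exposed to chemicals for 24 h versus DMSO. Eotaxin-3 quantified by ELISA; cytotoxicity checked in parallel cultures by sulforhodamine B total-protein staining.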

[4] = read-out: Monocyte Chemoattractant Protein-1 (MCP1), CCL2 (gene 6347); experiment: BSK_BF4T_MCP1: BioMAP Diversity Plus: BF4T Assay for Monocyte Chemoattractant Protein-1 (MCP1) Biomarker Activity (AID 2284259); conditions: primary human bronchial epithelial cells with fibroblasts
Method in brief: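 Co-culture of bronchial epithelial cells and dermal fibroblasts dosed with chemical; MCP-1 measured by ELISA 24 h later. Activity fitted in positive direction versus DMSO; cytotoxicity checked by SRB staining in parallel cultures.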

[5] = read-out: Intercellular Adhesion Molecule 1 (ICAM1), ICAM1 (gene 3383); experiment: BSK_BF4T_ICAM1: BioMAP Diversity Plus: BF4T Assay for Intercellular Adhesion Molecule 1 (ICAM1) Biomarker Activity (AID 2284260); conditions: primary human bronchial epithelial cells with fibroblasts
Method in brief: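 Co-culture of human bronchial epithelial cells and dermal fibroblasts exposed 24 h to chemical; cell-surface ICAM-1 quantified by ELISA. Parallel SRB total-protein staining assessed cytotoxicity; activity fitted relative to DMSO.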

CD90, THY1 (gene 7070) = experiment: BSK_BF4T_CD90: BioMAP Diversity Plus: BF4T Assay for CD90 Biomarker Activity (AID 2284262); conditions: primary human bronchial epithelial cells with fibroblasts
Method in brief: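 Co-culture of human bronchial epithelial cells and dermal fibroblasts, 24 h compound exposure. Cell-surface CD90 measured by ELISA relative to DMSO; parallel SRB total-protein staining for cytotoxicity.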

[6] = read-out: Interleukin-8 (IL8), CXCL8 (gene 3576); experiment: BSK_BF4T_IL8: BioMAP Diversity Plus: BF4T Assay for Interleukin-8 (IL8) Biomarker Activity (AID 2284263); conditions: primary human bronchial epithelial cells with fibroblasts
Method in brief: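 Human bronchial epithelial cells with dermal fibroblasts co-culture; IL-8 measured by ELISA 24 hours after dosing, fitted vs DMSO. Cytotoxicity tracked in parallel cultures by SRB total-protein staining.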

[7] = read-out: Interleukin-1 alpha (IL1a), IL1A (gene 3552); experiment: BSK_BF4T_IL1a: BioMAP Diversity Plus: BF4T Assay for Interleukin-1 alpha (IL1a) Biomarker Activity (AID 2284264); conditions: primary human bronchial epithelial cells with fibroblasts
Method in brief: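 Human bronchial epithelial cells co-cultured with dermal fibroblasts, dosed and read at 24 h. Secreted/surface IL-1α quantified by ELISA; gain-of-signal fitted relative to DMSO baseline. Parallel SRB total-protein staining tracked cytotoxicity.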

Measured: AC50

Nc1ccc([N+](=O)[O-])cc1Cl
inactive: [1] | Decorin, DCN (gene 1634)

CCCCC(CC)COP(=O)(Oc1ccccc1)Oc1ccccc1 (stereo not drawn)
active: [1] 0.145 µM | Decorin, DCN (gene 1634) 5.87 µM

COP(=O)(O)OC
inactive: [1] | Decorin, DCN (gene 1634)

C=CC(=O)OCC(CC)(COC(=O)C=C)COC(=O)C=C
active: [1] 5.17 µM | Decorin, DCN (gene 1634) 3.09 µM

CCCCOCCOP(=O)(OCCOCCCC)OCCOCCCC
inactive: [1] | Decorin, DCN (gene 1634)

O=C(O)C(F)(F)OC(F)(F)C(F)(F)OC(F)(F)F
inactive: all assays above

O=C(O)C(F)(OC(F)(F)C(F)(F)C(F)(F)F)C(F)(F)F (stereo not drawn)
inactive: all assays above

O=P(OCC(Br)CBr)(OCC(Br)CBr)OCC(Br)CBr (stereo not drawn)
inactive: [1] | Decorin, DCN (gene 1634)

O=C(O)C=CC(F)(C(F)(F)F)C(F)(F)F
inactive: all assays above

CCCCC(CC)COC(=O)c1c(Br)c(Br)c(Br)c(Br)c1C(=O)OCC(CC)CCCC (stereo not drawn)
inactive: [1] | Decorin, DCN (gene 1634)

c1ccc2c(c1)sc1ccccc12
inactive: [1] | Decorin, DCN (gene 1634)

CC(Cl)CN(C)C (stereo not drawn)
inactive: [1] | Decorin, DCN (gene 1634)

Cc1c([N+](=O)[O-])cc2c(c1[N+](=O)[O-])C(C)(C)CC2(C)C
inactive: [1] | Decorin, DCN (gene 1634)

C=CC(=O)OCC(F)(F)C(F)F
active: [5] 13.9 µM and 22.8 µM
inactive: all other assays above

CC(O)C(F)(F)C(F)(F)F (stereo not drawn)
inactive: all assays above

OCC(F)(F)OC(F)(F)C(F)(F)OC(F)(F)C(F)(F)OC(F)(F)F
inactive: [2] | [3] | [5] | [1] | CD90, THY1 (gene 7070) | [7] | Decorin, DCN (gene 1634)
active: [2] 21.2 µM | CD69, CD69 (gene 969) 48.6 µM and 7.29 µM | [3] 49.2 µM | [4] 44.8 µM and 22.6 µM | [6] 42.8 µM and 39.6 µM

OCC(F)(F)OC(F)(F)C(F)(F)OC(F)(F)C(F)(F)OC(F)(F)CO
inactive: [2] | CD69, CD69 (gene 969) | [3] | [5] | [1] | CD90, THY1 (gene 7070) | [6] | [7] | Decorin, DCN (gene 1634)
active: [4] 17.9 µM and 22.2 µM | [5] 26.9 µM

N#Cc1cc([N+](=O)[O-])ccc1N
inactive: [1] | Decorin, DCN (gene 1634)

NC(=O)C(F)(F)C(F)(F)F
inactive: all assays above

ClC(Cl)=C(c1ccc(Cl)cc1)c1ccccc1Cl
active: [1] 9.75 µM | Decorin, DCN (gene 1634) 9.47 µM

CC(C)(C)c1ccccc1OP(=O)(Oc1ccccc1)Oc1ccccc1
inactive: [1] | Decorin, DCN (gene 1634)

Cc1ccc2c(c1N)C(=O)c1ccccc1C2=O
inactive: [1] | Decorin, DCN (gene 1634)

CCOP(=S)(NC(C)C)Oc1ccccc1C(=O)OC(C)C (stereo not drawn)
inactive: [1] | Decorin, DCN (gene 1634)

CCOP(=S)(OCC)SCSc1ccc(Cl)cc1
inactive: [1] | Decorin, DCN (gene 1634)

N#Cc1c(-c2ccc(Cl)cc2)[nH]c(C(F)(F)F)c1Br
inactive: Decorin, DCN (gene 1634)
active: [1] 0.17 µM

FC(F)(F)C(F)(C(F)(F)F)C(F)(F)C(F)(F)CC1CO1 (stereo not drawn)
inactive: all assays above

CCOP(=S)(OCC)SCn1nnc2ccccc2c1=O
inactive: [1] | Decorin, DCN (gene 1634)

O=C(O)C(F)(F)OC(F)(F)C(F)(F)OC(F)(F)C(=O)O
inactive: all assays above

O=c1ssc(Cl)c1Cl
active: Decorin, DCN (gene 1634) 9.67 µM
inactive: [1]

CC(C)Nc1ccc(Nc2ccccc2)cc1
inactive: [1] | Decorin, DCN (gene 1634)

CCOP(=S)(OCC)SCS(=O)(=O)CC
inactive: [1] | Decorin, DCN (gene 1634)

O=C(O)C(F)(F)C(F)(F)C(=O)O
inactive: all assays above

O=S(=O)(F)C(F)(F)C(F)(F)C(F)(F)C(F)(F)C(F)(F)C(F)(F)C(F)(F)C(F)(F)F
inactive: all assays above

COC(=O)C(F)(F)C(F)(F)OC(F)(C(F)(F)F)C(F)(F)OC(F)=C(F)F (stereo not drawn)
inactive: [2] | CD69, CD69 (gene 969) | [3] | [4] | [5] | [1] | CD90, THY1 (gene 7070) | [6] | [7] | Decorin, DCN (gene 1634)
active: [4] 5.24 µM | [1] 1.29 µM

O=S1(=O)OCC2C(CO1)C1(Cl)C(Cl)=C(Cl)C2(Cl)C1(Cl)Cl (stereo not drawn)
inactive: [1] | Decorin, DCN (gene 1634)

CCOP(=S)(S)OCC
inactive: [1] | Decorin, DCN (gene 1634)

COP(N)(=S)OC
inactive: [1] | Decorin, DCN (gene 1634)

OCC(F)(F)OC(F)(F)C(F)(F)OC(F)(F)CO
inactive: all assays above
